Test results reported in PubChem BioAssay (EPA / NIEHS).
Several values for one entry are separate records, joined by “and”; a condition that tells them apart may be missing. Equal values may be shown once. Inconclusive results are not listed. Some compounds were tested as several samples or in several runs, with calls that do not always agree. Activity calls are given as the source filed them. How the source made its calls, unless noted: active means hit-call score of the fitted dose curve at least 0.9, where 1 is the maximum; inconclusive means response in the unintended direction; inactive means score below 0.9.

How the values were obtained:
[1] = target: Retinoic acid receptor alpha (Homo sapiens) (UniProt P10276); test: ATG_RARa_TRANS: Attagene TRANS-FACTORIAL HepG2 Assay for human Retinoic Acid Receptor alpha (RARa) (AID 2283005)
Summary of the method: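 Reporter transcripts, measured by RT-PCR with fluorescent labeling and capillary electrophoresis after 24 h dosing, reflect activity of an exogenous human RARa–GAL4 fusion in transiently transfected HepG2. Fitted for increase relative to DMSO.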

[2] = target: Peroxisome proliferator-activated receptor gamma (Homo sapiens) (UniProt P37231); test: ATG_PPARg_TRANS: Attagene TRANS-FACTORIAL HepG2 Assay for human Peroxisome Proliferator-activated Receptor-gamma (PPARg) (AID 2283007)
Summary of the method: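 Human hepatoma HepG2, transient MRTU transfection, 24 h treatment. mRNA reporter signal by RT-PCR plus capillary electrophoresis, fluorescence detection; fitted for increase over DMSO negative control.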

[3] = target: human Retinoid X Receptor beta (RXRb), RXRB (gene 6257) (UniProt P28702); test: ATG_RXRb_TRANS: Attagene TRANS-FACTORIAL HepG2 Assay for human Retinoid X Receptor beta (RXRb) (AID 2283013)
Summary of the method: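 HepG2 cells were transiently transfected with multiplexed GAL4-UAS reporters and a chimeric RXRb-Gal4 construct, then exposed for 24 h. Reporter mRNA was quantified by RT-PCR, FAM labeling, HpaI digestion and capillary electrophoresis; gain of signal was scored against DMSO.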

[4] = BSK_3C_Proliferation: Cell Proliferation Assessment in the BioMAP Diversity Plus: 3C Assay (AID 2283006; active means hit-call score of the fitted dose curve at least 0.9, where 1 is the maximum; inactive means score below 0.9;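 on AC50: potency may reflect either rise or fall in cell number versus DMSO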); conditions: primary human endothelial cells (HUVEC)
Summary of the method: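 Subconfluent HUVEC (3C system) cultured with chemical; relative cell number read at 48 h by sulforhodamine B total-protein staining (0.1% SRB after 10% TCA fixation, 560 nm). Bidirectional fit relative to DMSO.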

[5] = target: Retinoic acid receptor RXR-alpha (Homo sapiens) (UniProt P19793); test: ATG_RXRa_TRANS: Attagene TRANS-FACTORIAL HepG2 Assay for human Retinoid X Receptor alpha (RXRa) (AID 2283012)
Summary of the method: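 HepG2 cells transiently transfected with GAL4-UAS reporter units and chimeric RXRa-Gal4 protein, treated 24 h. Reporter mRNA measured by RT-PCR, fluorescent labelling, HpaI digestion and capillary electrophoresis. Induction fitted against DMSO.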

[6] = target: Nuclear receptor subfamily 1 group I member 2 (Homo sapiens) (UniProt O75469); test: ATG_PXR_TRANS: Attagene TRANS-FACTORIAL HepG2 Assay for human Pregnane X Receptor (PXR) (AID 2283008)
Summary of the method: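 HepG2 cells transiently transfected with multiple reporter units, here a PXR-GAL4 chimera driving a GAL4-UAS reporter; 24 h compound exposure. Reporter mRNA measured by RT-PCR, FAM labelling and capillary electrophoresis; gain of signal fitted against DMSO baseline.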

[7] = target: human Retinoic Acid Receptor gamma (RARg), RARG (gene 5916) (UniProt P13631); test: ATG_RARg_TRANS: Attagene TRANS-FACTORIAL HepG2 Assay for human Retinoic Acid Receptor gamma (RARg) (AID 2283009);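 on AC50: AC50 is for reporter induction above DMSO meaning RARg activation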
Summary of the method: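 HepG2 transiently transfected with GAL4-UAS reporter units and chimeric NR-Gal4 constructs; 24 h compound exposure. Reporter mRNA quantified by RT-PCR, FAM labeling, HpaI digestion and capillary electrophoresis; gain-of-signal versus DMSO.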

[8] = target: human RAR-related Orphan Receptor beta (RORb), RORB (gene 6096) (UniProt Q92753); test: ATG_RORb_TRANS: Attagene TRANS-FACTORIAL HepG2 Assay for human RAR-related Orphan Receptor beta (RORb) (AID 2283010);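 on AC50: potency for increased reporter mRNA meaning activation of RORb-Gal4 chimera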
Summary of the method: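 HepG2 cells transiently transfected with GAL4-UAS reporter units expressing chimeric NR-Gal4 protein; reporter mRNA measured 24 h after dosing by RT-PCR, 6-FAM labelling and capillary electrophoresis. Gain-of-signal fitted relative to DMSO baseline.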

[9] = target: human RAR-related Orphan Receptor gamma (RORg), RORC (gene 6097) (UniProt P51449); test: ATG_RORg_TRANS: Attagene TRANS-FACTORIAL HepG2 Assay for human RAR-related Orphan Receptor gamma (RORg) (AID 2283011)
Summary of the method: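 Readout: reporter transcript induction (RT-PCR, fluorescent primer extension, capillary electrophoresis) after 24 h compound exposure of transiently transfected HepG2 cells carrying a RORg-Gal4 chimera and GAL4-UAS reporters; DMSO served as baseline, with increasing signal fitted.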

[10] = target: human Thyroid Receptor alpha (THRa1), THRA (gene 7067) (UniProt P10827); test: ATG_THRa1_TRANS: Attagene TRANS-FACTORIAL HepG2 Assay for human Thyroid Receptor alpha (THRa1) (AID 2283014)
Summary of the method: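 HepG2 cells transiently transfected with multiplexed GAL4-UAS reporter units for exogenous chimeric THRa1-Gal4; reporter mRNA measured 24 h after dosing by RT-PCR, 6-FAM labelling, HpaI digestion and capillary electrophoresis. Gain-of-signal fitted versus DMSO baseline.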

Measured: AC50

Nuclear receptor subfamily 1 group I member 2 (Homo sapiens), sequence (O75469 whole entry, looked up, the tested form may be a part): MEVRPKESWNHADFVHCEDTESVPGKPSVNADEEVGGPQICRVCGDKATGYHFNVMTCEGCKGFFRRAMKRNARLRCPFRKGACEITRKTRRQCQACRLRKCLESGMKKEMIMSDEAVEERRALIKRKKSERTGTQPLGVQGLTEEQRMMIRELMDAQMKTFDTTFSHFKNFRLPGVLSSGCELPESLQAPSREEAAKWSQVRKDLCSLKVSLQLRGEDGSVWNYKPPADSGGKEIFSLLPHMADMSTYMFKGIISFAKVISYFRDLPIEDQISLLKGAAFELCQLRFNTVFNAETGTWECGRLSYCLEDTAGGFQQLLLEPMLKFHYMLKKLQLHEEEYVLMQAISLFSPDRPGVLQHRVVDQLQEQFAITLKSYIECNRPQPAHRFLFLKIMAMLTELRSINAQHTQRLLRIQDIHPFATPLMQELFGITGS
human RAR-related Orphan Receptor gamma (RORg), RORC (gene 6097), sequence (P51449 whole entry, looked up, the tested form may be a part): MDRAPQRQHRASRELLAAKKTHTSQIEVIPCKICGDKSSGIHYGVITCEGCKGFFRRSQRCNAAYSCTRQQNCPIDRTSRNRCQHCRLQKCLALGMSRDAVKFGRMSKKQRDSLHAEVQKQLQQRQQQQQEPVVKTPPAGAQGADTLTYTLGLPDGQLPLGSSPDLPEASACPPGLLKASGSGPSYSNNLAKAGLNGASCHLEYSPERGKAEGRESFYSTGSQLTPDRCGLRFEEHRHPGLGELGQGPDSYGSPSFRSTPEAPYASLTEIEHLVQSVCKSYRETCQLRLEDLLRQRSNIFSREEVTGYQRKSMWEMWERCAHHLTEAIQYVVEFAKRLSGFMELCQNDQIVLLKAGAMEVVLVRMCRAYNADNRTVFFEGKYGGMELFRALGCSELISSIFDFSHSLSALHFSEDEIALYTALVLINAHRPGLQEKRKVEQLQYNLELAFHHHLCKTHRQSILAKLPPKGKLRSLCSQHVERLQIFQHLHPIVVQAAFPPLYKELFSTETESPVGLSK
Retinoic acid receptor RXR-alpha (Homo sapiens), sequence (P19793 whole entry, looked up, the tested form may be a part): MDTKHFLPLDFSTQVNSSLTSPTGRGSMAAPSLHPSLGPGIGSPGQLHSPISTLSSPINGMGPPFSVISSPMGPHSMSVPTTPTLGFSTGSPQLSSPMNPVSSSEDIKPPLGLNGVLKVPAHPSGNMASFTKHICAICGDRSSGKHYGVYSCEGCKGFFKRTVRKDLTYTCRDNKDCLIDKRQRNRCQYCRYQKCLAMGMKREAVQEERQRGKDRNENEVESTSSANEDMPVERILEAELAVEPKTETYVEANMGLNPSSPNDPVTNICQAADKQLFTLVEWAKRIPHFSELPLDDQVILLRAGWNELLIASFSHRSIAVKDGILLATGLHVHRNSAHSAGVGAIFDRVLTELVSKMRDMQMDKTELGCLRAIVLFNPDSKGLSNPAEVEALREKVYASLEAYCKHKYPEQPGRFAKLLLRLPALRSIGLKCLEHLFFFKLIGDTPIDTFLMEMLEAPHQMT
human Retinoid X Receptor beta (RXRb), RXRB (gene 6257), sequence (P28702 whole entry, looked up, the tested form may be a part): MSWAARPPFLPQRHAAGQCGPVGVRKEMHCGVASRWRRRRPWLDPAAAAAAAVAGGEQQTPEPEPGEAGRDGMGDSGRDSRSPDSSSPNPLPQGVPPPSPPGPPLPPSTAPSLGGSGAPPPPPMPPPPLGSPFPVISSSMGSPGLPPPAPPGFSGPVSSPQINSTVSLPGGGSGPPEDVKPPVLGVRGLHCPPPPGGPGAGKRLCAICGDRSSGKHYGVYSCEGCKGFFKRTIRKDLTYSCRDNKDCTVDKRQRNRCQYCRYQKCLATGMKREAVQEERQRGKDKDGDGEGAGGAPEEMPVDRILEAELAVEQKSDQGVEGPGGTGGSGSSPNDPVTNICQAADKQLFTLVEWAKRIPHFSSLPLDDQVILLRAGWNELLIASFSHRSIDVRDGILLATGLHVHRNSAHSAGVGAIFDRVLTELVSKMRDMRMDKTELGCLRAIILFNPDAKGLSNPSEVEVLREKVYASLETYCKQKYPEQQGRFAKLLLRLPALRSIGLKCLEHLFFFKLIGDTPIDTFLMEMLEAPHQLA
human Thyroid Receptor alpha (THRa1), THRA (gene 7067), sequence (P10827 whole entry, looked up, the tested form may be a part): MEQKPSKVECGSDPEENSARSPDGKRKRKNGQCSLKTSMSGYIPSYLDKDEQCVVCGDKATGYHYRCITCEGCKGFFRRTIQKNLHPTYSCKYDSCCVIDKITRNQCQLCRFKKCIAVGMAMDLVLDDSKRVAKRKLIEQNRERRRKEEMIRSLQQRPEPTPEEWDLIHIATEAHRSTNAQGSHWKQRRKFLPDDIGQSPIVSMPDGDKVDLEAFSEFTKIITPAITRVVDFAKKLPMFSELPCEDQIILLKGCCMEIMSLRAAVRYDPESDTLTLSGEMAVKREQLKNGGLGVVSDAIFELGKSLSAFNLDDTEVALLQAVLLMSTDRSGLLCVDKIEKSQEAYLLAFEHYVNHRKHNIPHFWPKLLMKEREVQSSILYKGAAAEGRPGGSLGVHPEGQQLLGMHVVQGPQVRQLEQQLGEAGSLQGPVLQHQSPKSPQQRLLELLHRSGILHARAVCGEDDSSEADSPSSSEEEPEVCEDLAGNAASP
human RAR-related Orphan Receptor beta (RORb), RORB (gene 6096), sequence (Q92753 whole entry, looked up, the tested form may be a part): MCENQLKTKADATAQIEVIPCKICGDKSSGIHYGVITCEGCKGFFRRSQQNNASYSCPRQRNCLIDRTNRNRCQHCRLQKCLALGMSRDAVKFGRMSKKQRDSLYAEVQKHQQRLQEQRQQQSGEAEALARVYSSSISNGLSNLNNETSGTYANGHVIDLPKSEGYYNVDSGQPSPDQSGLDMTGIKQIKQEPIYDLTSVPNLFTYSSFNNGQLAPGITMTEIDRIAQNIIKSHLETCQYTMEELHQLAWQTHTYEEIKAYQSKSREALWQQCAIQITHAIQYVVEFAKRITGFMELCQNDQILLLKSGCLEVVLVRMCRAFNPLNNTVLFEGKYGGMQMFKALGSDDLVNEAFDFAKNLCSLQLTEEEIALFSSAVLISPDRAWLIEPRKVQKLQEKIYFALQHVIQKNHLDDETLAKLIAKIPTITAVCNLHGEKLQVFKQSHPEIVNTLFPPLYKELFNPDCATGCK
Peroxisome proliferator-activated receptor gamma (Homo sapiens), sequence (P37231 whole entry, looked up): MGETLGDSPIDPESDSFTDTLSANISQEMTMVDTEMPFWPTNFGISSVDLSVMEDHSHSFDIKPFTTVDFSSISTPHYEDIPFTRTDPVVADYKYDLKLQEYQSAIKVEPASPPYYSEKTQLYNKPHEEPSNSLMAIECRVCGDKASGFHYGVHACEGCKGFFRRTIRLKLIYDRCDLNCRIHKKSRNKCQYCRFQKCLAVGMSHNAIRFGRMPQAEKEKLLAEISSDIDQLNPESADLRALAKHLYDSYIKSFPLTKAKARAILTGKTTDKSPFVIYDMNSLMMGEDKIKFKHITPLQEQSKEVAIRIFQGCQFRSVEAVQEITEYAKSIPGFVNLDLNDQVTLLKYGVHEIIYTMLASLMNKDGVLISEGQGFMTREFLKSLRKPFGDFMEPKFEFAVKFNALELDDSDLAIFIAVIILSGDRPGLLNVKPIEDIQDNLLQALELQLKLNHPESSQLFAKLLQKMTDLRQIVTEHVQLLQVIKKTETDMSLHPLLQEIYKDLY
Retinoic acid receptor alpha (Homo sapiens), sequence (P10276 whole entry, looked up, the tested form may be a part): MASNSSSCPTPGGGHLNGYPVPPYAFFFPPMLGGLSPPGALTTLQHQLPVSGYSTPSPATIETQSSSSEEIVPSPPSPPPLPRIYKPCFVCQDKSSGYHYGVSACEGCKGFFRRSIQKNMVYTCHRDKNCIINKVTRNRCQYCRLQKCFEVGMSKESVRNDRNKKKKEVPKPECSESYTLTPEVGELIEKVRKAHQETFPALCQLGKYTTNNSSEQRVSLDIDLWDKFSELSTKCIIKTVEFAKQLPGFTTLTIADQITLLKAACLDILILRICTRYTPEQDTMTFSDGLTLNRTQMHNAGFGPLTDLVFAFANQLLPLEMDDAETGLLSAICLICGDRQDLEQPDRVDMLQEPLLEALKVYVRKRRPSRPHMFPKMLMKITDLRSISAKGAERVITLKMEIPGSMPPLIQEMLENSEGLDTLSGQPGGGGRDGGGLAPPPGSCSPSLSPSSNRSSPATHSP
human Retinoic Acid Receptor gamma (RARg), RARG (gene 5916), sequence (P13631 whole entry, looked up, the tested form may be a part): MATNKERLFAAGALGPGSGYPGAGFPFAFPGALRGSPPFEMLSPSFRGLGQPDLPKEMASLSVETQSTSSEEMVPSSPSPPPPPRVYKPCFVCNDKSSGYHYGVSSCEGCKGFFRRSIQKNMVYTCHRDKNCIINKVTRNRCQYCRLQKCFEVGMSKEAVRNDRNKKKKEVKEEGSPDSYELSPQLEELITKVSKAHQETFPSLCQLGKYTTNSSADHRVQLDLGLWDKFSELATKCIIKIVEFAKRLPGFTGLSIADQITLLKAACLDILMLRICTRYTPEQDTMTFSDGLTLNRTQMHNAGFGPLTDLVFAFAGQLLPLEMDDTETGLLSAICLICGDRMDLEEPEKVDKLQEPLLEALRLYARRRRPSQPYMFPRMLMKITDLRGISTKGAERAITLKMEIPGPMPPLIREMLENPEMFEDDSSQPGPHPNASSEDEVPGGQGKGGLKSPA

ClC1=C(Cl)[C@]2(Cl)[C@@H]3[C@@H](Cl)[C@@H](Cl)C[C@@H]3[C@@]1(Cl)C2(Cl)Cl
inactive: [1] | [2] | [3]

NC(=S)Nc1ccccc1
inactive: [1] | [4] | [5]

O=C(O)C(F)(F)C(F)(F)C(F)(F)C(F)(F)C(F)(F)C(F)(F)C(F)(F)C(F)(F)C(F)(F)C(F)(F)F
inactive: [1] | [6] | [7] | [8] | [9] | [5] | [3] | [10]
active: [4] 33 µM and 5.16 µM and 5.38 µM | [2] 25.5 µM and 13.3 µM | [3] 13.5 µM

CC(=O)[O][Hg][c]1ccccc1
inactive: [1] | [2] | [6] | [10]
active: [4] 1.18 µM | [3] 14.8 µM

CCOP(=O)(CN(CCO)CCO)OCC
inactive: [1] | [2] | [7] | [8] | [3] | [10]

CC(C)C1CCC(Cc2ccc(Cl)cc2)C1(O)Cn1cncn1 (stereo unspecified)
active: [6] 1.79 µM
not listed: [4] | [8] | [9]
inactive: all other assays above

O=c1[nH]c(=O)[nH]c(=O)[nH]1
not listed: [7]
inactive: all other assays above

ClCC(Cl)CCl
inactive: [1] | [4] | [7] | [9] | [5] | [3]

CCC(C)(C)c1ccc(O)c(C(C)(C)CC)c1
inactive: [1]
active: [4] 8.85 µM | [2] 33.4 µM | [6] 12.6 µM | [7] 27.4 µM | [8] 27.3 µM | [5] 33.4 µM | [3] 9.09 µM | [10] 45.8 µM

O=[N+]([O-])c1c(Cl)c(Cl)cc(Cl)c1Cl
inactive: [1] | [6] | [7] | [5] | [10]
active: [2] 0.905 µM | [3] 32.9 µM

CCOP(=S)(OCC)SCSP(=S)(OCC)OCC
active: [6] 0.168 µM | [3] 12.4 µM
not listed: [8]
inactive: all other assays above

CCOP(OCC)OCC
inactive: [1] | [6] | [9] | [3]

CC(C)OC(=O)Nc1ccccc1
inactive: [1] | [2] | [6] | [7] | [10]

BrCCBr
active: [3] 48.2 µM
not listed: [8]
inactive: all other assays above

O=C(Cl)c1ccc(Cl)cc1
inactive: [1] | [2] | [9] | [5] | [10]

O=C1C2(Cl)C3(Cl)C4(Cl)C(Cl)(Cl)C5(Cl)C3(Cl)C1(Cl)C5(Cl)C24Cl (stereo unspecified)
inactive: [1] | [2] | [6] | [7] | [8] | [5] | [3] | [10]
active: [4] 4.9 µM | [6] 2.11 µM and 2.9 µM and 6.2 µM | [3] 2.67 µM and 7.57 µM | [10] 4.37 µM and 56.4 µM

O=C(Cc1ccccc1)c1ccccc1
active: [6] 27.8 µM
inactive: [1] | [7] | [5] | [3]

O=C1C(Cl)=C(Cl)C(=O)c2ccccc21
not listed: [4] | [10]
inactive: all other assays above

Nc1ccc(N=Nc2ccc(-c3ccc(N=Nc4c(S(=O)(=O)O)cc5cc(S(=O)(=O)O)c(N=Nc6ccccc6)c(O)c5c4N)cc3)cc2)c(N)c1
inactive: [1] | [2] | [6] | [3]

CCSC(C)CC1CC(=O)C(C(CC)=NOC/C=C/Cl)=C(O)C1 (stereo unspecified)
inactive: [1] | [4] | [7] | [5] | [10]
active: [2] 35.3 µM | [6] 7.44 µM

CCN1CCC2(CC1)COc1cc3c(cc12)N(C(=O)c1ccc(-c2ccc(-c4nnc(C)o4)cc2C)cc1)CC3
active: [4] 5.23 µM
not listed: [2] | [9] | [10]
inactive: all other assays above

O=C(O)Cc1ccccc1
inactive: [1] | [2] | [6] | [8] | [5] | [3]

O=P(O)(O)CN(CP(=O)(O)O)CP(=O)(O)O
not listed: [2] | [4]
inactive: all other assays above

CCCCCCCCc1ccc(O)cc1
inactive: [1] | [6] | [7] | [9] | [5] | [10]
active: [4] 8.43 µM | [2] 22 µM | [6] 7.55 µM | [7] 33.5 µM | [3] 24.5 µM | [10] 43.7 µM

O=[N+]([O-])c1ccc(O)c([N+](=O)[O-])c1
inactive: [1] | [4] | [2] | [5] | [10]

O=C(O)C(Cl)(Cl)Cl
not listed: [2] | [7]
inactive: all other assays above
